Out of some 300,000 compounds screened, about 3,600 (1.2%) were called active. Rule as the data show it: active = activation above about 30% (passing the limit was not always enough); inconclusive = no clear call, values can overlap the other calls. The full list was thinned out, with actives kept by preference.
test: activation of beta-catenin signaling reporter – cell-based, plate reader, single point, primary screen (AID 743398); details: Wnt/beta-catenin reporter cell assay, activator, at 9.35 µM, active compounds read high;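 also: 0% = neutral control wells and 100% = positive control wells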

| SMILES | activation |
| --- | --- |
| Cc1cccc(C)c1NC(=O)CNC(=O)c1ccc2c(c1)OCCO2 | 13.2% (inactive) |
| Cc1cnc(NC(=O)c2ccccn2)s1 | 41.6% (active) |
| CC(C)Cc1cc(C(=O)NCCc2ccccc2)no1 | 28.6% (inactive) |
| O=C(Cc1ccc([N+](=O)[O-])cc1)NCCS(=O)(=O)N1CCN(c2ccccc2)CC1 | -2.6% (inactive) |
| C[C@H]1[C@H](c2ccccc2)Oc2cc(Br)ccc2S(=O)(=O)N1Cc1cccc(F)c1 | -3.84% (inactive) |
| CCCn1c(N)c(C(=O)CSc2nnc(-c3cccnc3)n2-c2ccc(C)cc2C)c(=O)[nH]c1=O | -2.6% (inactive) |
| COc1ccc(-c2ccc3c(n2)CCCN3S(=O)(=O)c2ccc(C)cc2)cc1 | -3.98% (inactive) |
| N#Cc1cccc(C(=O)NCC2CCN(C(=O)C(=O)c3cc4ccccc4o3)CC2)c1 | -4.03% (inactive) |
| C[C@@H]1ON(C)[C@H]2C[C@H]3c4cc(N5CCOCC5)ccc4CCN3C[C@@H]12 | -0.66% (inactive) |
| CCCCCCN1CCN(C2CN(Cc3cn(Cc4ccc(F)cc4)nn3)S(=O)(=O)C2)CC1 (stereo unspecified) | -5.62% (inactive) |
| Cc1cccc(C)c1NC(=O)COC(=O)c1c(C)nn(-c2ccccc2)c1C | 2.07% (inactive) |
| COc1ccc(C(C)(O)c2nc(-c3cc(F)cc(F)c3)cs2)cc1 (stereo unspecified) | -1.38% (inactive) |
| CC(=NNC(N)=O)c1ccc(Cl)c(-n2cccc2)c1 | -7.68% (inactive) |
| Clc1cccc(Cl)c1Cn1nnc(-c2cccs2)n1 | 32.4% (active) |
| Cc1ccc2nc(-c3ccc(NC(=O)c4cccnc4)cc3)oc2c1 | 4.47% (inactive) |
| CCC(=O)N1Cc2cc(C(=O)NCc3cccc(F)c3)nc(-c3cccc(C4=CCCC4)c3)c2[C@H]1CCO | -0.49% (inactive) |
| CCc1ccccc1NC(=O)CSc1nnc([C@@H](NC(=O)OC(C)(C)C)C(C)CC)o1 (stereo partly specified) | 31.4% (active) |
| Brc1ccc(-c2noc(-c3ccccc3)n2)o1 | 43.9% (active) |
| Nc1[nH]c(C(=O)c2ccc(Br)cc2)c(-c2ccc3c(c2)OCO3)c1C(=O)NCCc1c[nH]c2ccccc12 | 0.212% (inactive) |

| SMILES | activation |
| --- | --- |
| CN(c1ccccc1)S(=O)(=O)c1ccc(Cl)c(C(=O)NCCc2c[nH]c3ccccc23)c1 | -0.321% (inactive) |
| Cc1cc(C)cc(NC(=O)CSc2ccccc2)c1 | -7.62% (inactive) |
| NC(=O)c1c(NC(=O)c2ccccc2)sc2c1CCCC2 | 1.12% (inactive) |
| CN(C)C(=O)N1CCN(C(=O)[C@@H](Cc2ccccc2)NC(=O)[C@H]2O[C@@H](n3ccc(N)nc3=O)[C@H](O)[C@@H]2O)CC1 | -0.987% (inactive) |
| O=C(COc1ccc2oc3c(c2c1)CCCC3)Nc1ccccn1 | 39.6% (active) |
| COc1cc(/C=C2/C(=O)ON=C2C)ccc1OCc1cccc(F)c1 | 13.4% (inactive) |
| O=C(c1cc(-c2ccc(O)cc2)on1)N1CCOCC1 | 19.9% (inactive) |
| COC(=O)c1ccc2nc(-c3ccc(Cl)cc3)c(Cc3cccc(F)c3)n2c1 | 11.3% (inactive) |
| O=C1/C(=C/c2cccs2)CCC1C1CCCC1 (stereo unspecified) | 39.6% (active) |
| O=C(NCCC1=CCCCC1)c1ccc(-n2cncn2)cc1 | 36.7% (active) |
| O=C(NCCS(=O)(=O)NCc1ccc(Cl)cc1)c1ccccc1 | -1.51% (inactive) |
| O=C(Nc1c(Cl)c(C2CC2)nn1-c1ccccc1)C(Cl)(Cl)Cl | -2.16% (inactive) |
| O=[N+]([O-])c1ccc(C(S(=O)(=O)Cc2ccccc2)S(=O)(=O)Cc2ccccc2)cc1 | -5.67% (inactive) |
| COc1ccc(-c2cnc3c(c2)C(=O)N([C@H](C)CO)C[C@@H](C)[C@H](CN(C)Cc2ccccc2)O3)cc1 | -0.613% (inactive) |
| Cc1ccc2nc(CN(C)C(=O)[C@@H](Cc3ccccc3)NC(=O)[C@H]3O[C@@H](n4ccc(=O)[nH]c4=O)[C@H](O)[C@@H]3O)[nH]c2c1 | -3.23% (inactive) |
| CCCCOCC1CN(CCCC)S(=O)(=O)c2c(Oc3ccc(F)cc3)cccc2O1 (stereo unspecified) | -5.54% (inactive) |
| CCc1ccccc1NC(=O)CSc1nnc(-c2ccncc2)o1 | 0.131% (inactive) |
| COc1ccc(C2=NN(C(=O)c3ccccc3C(=O)O)C(c3ccccc3O)C2)cc1 (stereo unspecified) | 42.7% (active) |
| O=C(NNC(=O)c1cc2c(s1)CCCC2)c1ccccc1 | 27.6% (inactive) |

| SMILES | activation |
| --- | --- |
| CCCCNC(=O)C[C@@H]1C[C@@]2(C(=O)OCC)CCC=C2N(Cc2cccc3ccccc23)C1=O | -1.83% (inactive) |
| COc1ccc(-c2cc3ncccc3cn2)cc1 | 50.1% (active) |
| CN[C@H]1C[C@H]2c3[nH]c4c(-c5ccccc5)cccc4c3CCN2C(=O)[C@H]1[C@H](C)O | -5.37% (inactive) |
| COc1cccc(-c2cnc3c(NC(C)=O)cc(-c4cccc(NC(C)=O)c4)cn23)c1 | -2.59% (inactive) |
| CCOC(=O)[C@H]1Nc2ccc(Cl)cc2[C@@H]2[C@H]1C1CC(c3ccccc31)N2C(=O)OCc1ccccc1 (stereo partly specified) | -1.09% (inactive) |
| COc1cc(C(O)c2nc3ccccc3n2C)cc(OC)c1OC (stereo unspecified) | -0.72% (inactive) |
| O=C(Nc1nnc(-c2ccccc2F)s1)c1ccccc1F | 32.6% (active) |
| O=C(NCc1ccccc1)[C@H]1CCCN1C(=O)[C@@H]1CCCN1C(=O)c1ccc(Cl)cc1Cl | -5.01% (inactive) |
| Cc1nc2c(OCc3ccc(Cl)cc3Cl)cccn2c1N(C)CC1CC1 | -3.96% (inactive) |
| Cc1cc2cc3n(c2nn1)N=C(Cl)CC3 | -1.61% (inactive) |
| CCCCNc1cccc2c1S(=O)(=O)N[C@@H](C)CO2 | -1.25% (inactive) |
| Cc1cccnc1CC(C)NC(=O)c1cc(COc2cncc(Cl)c2)on1 (stereo unspecified) | 7.75% (inactive) |
| CCc1noc(C)c1C(=O)Nc1nc2ccc(OC)cc2s1 | 9.85% (inactive) |
| Clc1ccc(-c2csc(-c3ccncc3)n2)cc1 | 6.51% (inactive) |
| O=C1Nc2ccccc2NC(c2ccc3c(c2)OCO3)=C1N(Cc1ccc(F)cc1)C(=O)c1ccco1 | -2.97% (inactive) |
| Cc1ccc(-c2ccc(CN3C(C(C)C)C(=O)N(Cc4cn(CCC5OCCO5)nn4)CCS3(=O)=O)cc2)cc1 (stereo unspecified) | -0.655% (inactive) |
| Cc1ccc(Cc2c(-c3ccc(Cl)cc3)nc3c4ccccc4ccn23)cc1 | -0.0465% (inactive) |
| O=C(CSc1nc2ccccc2[nH]1)c1cccs1 | 58.5% (active) |

— PubChem BioAssay AID743398 (Broad Institute, 2014)
